PubChem BioAssay (NCI)
Compounds without any hit were thinned out: in the full panel of roughly 83,000, 20% have a hit.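 Interpretation: 100, growth as untreated; towards 0, rising growth inhibition; 0, no net growth; 0 to -100, cell death. Compounds scoring below 10 were considered active.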 The source made the active and inactive calls.

How the values were obtained:
Assay in all cases: NCI-60 one-dose screen, 48 h (100 = growth as untreated, 0 = no growth, -100 = all killed)
Conditions in all cases: 10 µM unless noted
SK-MEL-2 melanoma = tested on: SK-MEL-2 melanoma
EKVX NSCLC = tested on: EKVX NSCLC
SN12C renal = tested on: SN12C renal
UO-31 renal = tested on: UO-31 renal
ACHN renal = tested on: ACHN renal
CAKI-1 renal = tested on: CAKI-1 renal
A498 renal = tested on: A498 renal
CCRF-CEM leukemia = tested on: CCRF-CEM leukemia
MOLT-4 leukemia = tested on: MOLT-4 leukemia

Measured: growth

C[C@H]1O[C@@H](O[C@H]2[C@@H](O)C[C@H](O[C@H]3[C@@H](O)C[C@H](O[C@H]4CC[C@]5(C)C6CC[C@]7(C)[C@@H](C8=CC(=O)OC8)CC[C@]7(O)C6CC[C@@H]5C4)O[C@@H]3C)O[C@@H]2C)C[C@H](O)[C@@H]1O (some centres not stated)
active: SK-MEL-2 melanoma -68.5% | EKVX NSCLC -98.4% | SN12C renal -52.4% | UO-31 renal -90.4% | ACHN renal -68% | CAKI-1 renal -92.6% | A498 renal -28.5% | CCRF-CEM leukemia -58.6% | MOLT-4 leukemia -36.9%

N#Cc1c(-c2ccc(F)cc2)n2c(nc1=O)SC(=O)C2=O
inactive: SK-MEL-2 melanoma 92% | EKVX NSCLC 91.3% | SN12C renal 91.1% | UO-31 renal 110% | ACHN renal 90.3% | CAKI-1 renal 86.4% | A498 renal 70% | CCRF-CEM leukemia 85.4% | MOLT-4 leukemia 90.5%

CCOc1nc(-c2ccco2)n2nc(-c3ccco3)cc2n1
inactive: SK-MEL-2 melanoma 117% | EKVX NSCLC 95% | SN12C renal 104% | UO-31 renal 91.1% | ACHN renal 95.5% | CAKI-1 renal 95.9% | A498 renal 83.5% | CCRF-CEM leukemia 102% | MOLT-4 leukemia 114%
